The text below walks through data of PubChem BioAssay (Tox21).

Test [1] in a line: Nuclear factor erythroid 2-related factor 2/antioxidant responsive element (Nrf2/ARE) small molecule agonists: qHTS cell viability counter screen in human keratinocytes (AID 1919968; active = well fitted curve in the direction sought with a large enough effect in the repeat runs; an effect the other way counts as inactive or inconclusive; also: nearly all actives have a fitted effect of over 55% in size). In short, it runs like this: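 Fluorescence read-out from CellTiter-Fluor after 1 h at 37 C. Wells held HaCaT-derived ARE-luciferase reporter cells (1,500/well) treated 23 h with DMSO-dissolved compounds. Run in the same wells as the luciferase agonist read.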

Test [2] in a line: Nuclear factor erythroid 2-related factor 2/antioxidant responsive element (Nrf2/ARE) small molecule agonists: luciferase reporter gene qHTS assay in human keratinocytes (AID 1919969). Also: nearly all actives have a fitted effect of over 35% in size. Also: potency is read from the fitted curve at half-maximal effect.
Test [3] concerns the target Gonadotropin-releasing hormone receptor (Homo sapiens) (UniProt P30968). The experiment in a line: Human gonadotropin-releasing hormone receptor (GnRHR) small molecule agonists, calcium flux assay in GnRHR-HEK293 cells (AID 1920063). Also: nearly all actives have a fitted effect of over 35% in size. In outline: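 Calcium-dye fluorescence, Ex/Em=480/540, recorded every 1 sec over 3 min after compound addition to GnRHR-HEK293 cells. Cells had been seeded 18 hours earlier and dye-loaded for 1 hour at 37 C. Fifteen concentrations, triplicates.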

Test [4] deals with KiSS-1 receptor (Homo sapiens) (UniProt Q969F8). The experiment in a line: Human kisspeptin (KISS1R) small molecule agonists, calcium flux assay in KISS1R-HEK293 cells (AID 1920064; active = well fitted curve in the direction sought with a large enough effect in the repeat runs; an effect the other way counts as inactive or inconclusive). In outline: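 Calcium flux read-out: kinetic fluorescence at Ex/Em=480/540, 1 s intervals over 3 min, after pin-tool compound addition to dye-loaded KISS1R-HEK293 cells. Fifteen concentrations, triplicates.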

Test [5] in a line: G protein-coupled receptor (GPCR) small molecule agonists, calcium flux assay: HEK293 wild type cell line counter screen (AID 1920065). In short, it runs like this: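 Agonist mode; 18 h seeding at 37 C, 1 h dye load at 37 C; compounds pinned from DMSO, ATP as positive control; kinetic fluorescence 480/540 nm, 3 min, 1 s reads; 15 concentrations, triplicate.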
The nature of test [6]: p53 small molecule agonists, cell-based qHTS assay with human liver microsomes (AID 1963577). In outline:
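p53RE-bla cells, 4,000/well, compound added after 5 h, with human liver microsomes 0.5 mg/mL and NADPH 0.5 mg/mL final; 16 h at 37 C, then LiveBLAzer 2 h RT, fluorescence.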

Test [7] in a line: p53 small molecule agonists, cell-based qHTS assay with rat liver microsomes (AID 1963578). In short, it runs like this: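 p53RE-bla cells, 4,000/well, pre-incubated 5 h, then given compounds plus rat liver microsomes (0.5 mg/mL final) and NADPH (0.5 mg/mL final). Incubation 16 h at 37 C; beta-lactamase reporter read by LiveBLAzer fluorescence after 2 h at room temperature.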

A short description of test [8]: p53 small molecule agonists, cell-based qHTS assay with human liver microsomes: qHTS cell viability counter screen (AID 1963579). Also: nearly all actives have a fitted effect of over 45% in size. In short, it runs like this:
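p53RE-bla cells, 4,000/well, dosed 5 hours after plating, with human liver microsomes (0.5 mg/mL final) plus NADPH (0.5 mg/mL final), 16 hours at 37 C. Viability read as CellTiter-Glo luminescence after 30 min at room temperature.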

Test [9] can be described thus: p53 small molecule agonists, cell-based qHTS assay with rat liver microsomes: qHTS cell viability counter screen (AID 1963580). Also: nearly all actives have a fitted effect of over 45% in size. In outline: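 Cytotoxicity counter screen: intracellular ATP read by CellTiter-Glo luminescence in the p53 reporter wells. HCT-116 p53RE-bla cells were treated for 16 h at 37 C alongside rat liver microsomes and NADPH, each 0.5 mg/mL final.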

The nature of test [10]: p53 small molecule agonists, cell-based qHTS assay: qHTS cell viability counter screen (AID 1963581). Also: nearly all actives have a fitted effect of over 45% in size. In outline:
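Cytotoxicity read-out: ATP-based luminescence (CellTiter-Glo, 30 min RT) measured in the same wells as the p53 reporter assay, HCT-116 p53RE-bla cells, 16 h compound exposure at 37 C.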

A short description of test [11]: p53 small molecule agonists, cell-based qHTS assay (AID 1963582; active = well fitted activation curve with a large enough effect in the signal ratio in the repeat runs, not every such curve was filed as active; the % refers to the signal ratio). In outline:
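Fluorescence intensity read-out of a beta-lactamase reporter under a p53 response element. Cells were exposed to DMSO-dissolved compounds for 16 h at 37 C, then developed with FRET substrate for 2 h at RT.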

Test [12] deals with 5-hydroxytryptamine receptor 2A (Homo sapiens) (UniProt P28223). Briefly: 5-hydroxytryptamine receptor 2A (HTR2A) small molecule agonists, cell-based qHTS assay (AID 1963587). Also: nearly all actives have a fitted effect of over 30% in size. In outline: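 Kinetic calcium-flux fluorescence (2 min, 1 sec intervals) after compound addition in agonist mode. HTR2A-CHO cells were cultured 18 h, then dye-loaded 1 h at 37 C.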
Test [13] addresses Muscarinic acetylcholine receptor M1 (Homo sapiens) (UniProt P11229). Briefly: Cholinergic receptor muscarinic 1 (CHRM1) small molecule antagonists, cell-based qHTS assay (AID 1963588). Also: nearly all actives have a fitted effect of over 40% in size. In short, it runs like this:
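Compounds were tested at 15 concentrations in three independent runs. Dye-loaded CHRM1-CHO cells were exposed 5 min at room temperature before stimulation by acetylcholine added at 50nM. Intracellular calcium was read kinetically on FDSS for 3 min.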

The target is the same in test [14]. Briefly: Cholinergic receptor muscarinic 1 (CHRM1) small molecule agonists, cell-based qHTS assay (AID 1963589). Also: nearly all actives have a fitted effect of over 35% in size. In short, it runs like this:
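Calcium flux read-out: kinetic fluorescence at 1 sec intervals after pin-tool compound addition to dye-loaded CHRM1-CHO cells (human M1). Agonist mode; 15 concentrations tested in triplicate independent runs.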

Test [15] can be described thus: cAMP Responsive Elements (CRE) small molecule antagonists, cell-based qHTS assay (AID 1963591; active = well fitted inhibition curve with a large enough effect in the signal ratio in the repeat runs, not every such curve was filed as active; the % refers to the signal ratio). In short, it runs like this: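 HEK293T CRE-bla; 18 h preincubation; compound pin-transfer; NKH477 0.25 uM final, 3 h, 37 C; LiveBLAzer FRET substrate 2 h RT.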
The target in test [16] is Beta-2 adrenergic receptor (Homo sapiens) (UniProt P07550). Briefly: Adrenergic beta2 receptor (ADRB2) small molecule antagonists, cell-based qHTS assay (AID 1963592). Also: series mostly up to about 92 µM; nearly all actives have a fitted effect of over 50% in size. In outline:
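Assay format: CHO-ADRB2 cells, 18-20hr seeding at 37C/5% CO2, then compound plus 1nM isoproterenol agonist mix for 0.5hr RT. Homogeneous time-resolved fluorescence cAMP detection after 1hr, expressed as 665/615 nm ratio.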

For test [17], the target named is D(2) dopamine receptor (Homo sapiens) (UniProt P14416). The experiment in a line: Dopamine D2 receptor (DRD2) small molecule agonists, cell-based qHTS assay (AID 1963594). Also: nearly all actives have a fitted effect of over 35% in size. In short, it runs like this:
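cAMP accumulation in DRD2-HEK293 cells measured by HTRF after 1 h detection; compounds added 10 min before NKH477 (200nM […]) forskolin-analogue stimulation, 30 min at room temperature, with Ro20-1724 present at 0.1 mM final.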

For test [18] the target is unchanged. The experiment in a line: Dopamine D2 receptor (DRD2) small molecule antagonists, cell-based qHTS assay (AID 1963595; active = well fitted inhibition curve with a large enough effect in the signal ratio in the repeat runs, with a control signal flat; the % refers to the signal ratio). In short, it runs like this: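 Antagonism was scored as restored cAMP in HEK293-DRD2 cells. These cells were stimulated with 200 nM NKH477 and 12 nM quinpirole for 30 min at room temperature, in the presence of 0.1 mM Ro20-1724.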
Test [19] can be described thus: cAMP Responsive Elements (CRE) small molecule agonists, cell-based qHTS assay (AID 1963590). In outline: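 Beta-lactamase reporter readout: LiveBLAzer B/G FRET substrate, 2 h at room temperature, added after 3 h compound treatment of CRE-bla HEK 293T cells at 37 C/5% CO2.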
Test [20] concerns the target 5-hydroxytryptamine receptor 2A (Homo sapiens) (UniProt P28223). Briefly: 5-hydroxytryptamine receptor 2A (HTR2A) small molecule antagonists, cell-based qHTS assay (AID 1963586). Also: nearly all actives have a fitted effect of over 45% in size. In outline:
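CHO cells stably expressing human HTR2A were plated for 18 h at 37 C, then loaded with calcium dye for 1 h. Compounds were preincubated 5 min at room temperature before DOI (4 nM solution) was added. Kinetic fluorescence was read for 3 min.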

Molecules are shown by their SMILES. Where “and” joins values, the source holds several entries; their conditions need not be identical. Equal values may be shown once. Records with an inconclusive call do not appear. Calls of active or inactive are those of the source. Unless noted, calls follow the shape of the full dose curve.

Chain of Beta-2 adrenergic receptor (Homo sapiens) (P07550 whole entry, looked up): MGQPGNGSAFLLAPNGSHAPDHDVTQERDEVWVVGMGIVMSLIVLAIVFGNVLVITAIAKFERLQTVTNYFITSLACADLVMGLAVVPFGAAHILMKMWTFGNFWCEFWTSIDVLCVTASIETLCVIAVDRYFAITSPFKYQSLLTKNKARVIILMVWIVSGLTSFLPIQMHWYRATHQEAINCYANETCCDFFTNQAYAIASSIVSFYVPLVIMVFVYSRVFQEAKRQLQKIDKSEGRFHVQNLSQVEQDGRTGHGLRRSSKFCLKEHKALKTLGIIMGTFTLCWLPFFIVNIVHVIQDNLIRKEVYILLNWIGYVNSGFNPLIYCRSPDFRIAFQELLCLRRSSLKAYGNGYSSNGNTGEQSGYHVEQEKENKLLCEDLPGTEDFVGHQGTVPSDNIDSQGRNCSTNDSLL
Chain of D(2) dopamine receptor (Homo sapiens) (P14416 whole entry, looked up): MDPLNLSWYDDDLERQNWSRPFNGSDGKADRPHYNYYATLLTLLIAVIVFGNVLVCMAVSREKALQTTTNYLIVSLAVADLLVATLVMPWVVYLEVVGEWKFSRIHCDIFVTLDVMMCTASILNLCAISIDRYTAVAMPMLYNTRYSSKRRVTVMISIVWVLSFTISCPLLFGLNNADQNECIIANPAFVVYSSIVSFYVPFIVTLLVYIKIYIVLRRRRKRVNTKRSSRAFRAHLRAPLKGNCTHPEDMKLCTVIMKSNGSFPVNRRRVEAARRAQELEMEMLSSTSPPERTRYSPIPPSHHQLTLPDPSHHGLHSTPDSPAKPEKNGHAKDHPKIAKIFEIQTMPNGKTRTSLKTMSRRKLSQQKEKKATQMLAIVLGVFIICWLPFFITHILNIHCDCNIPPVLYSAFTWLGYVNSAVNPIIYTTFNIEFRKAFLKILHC
Chain of Gonadotropin-releasing hormone receptor (Homo sapiens) (P30968 whole entry, looked up): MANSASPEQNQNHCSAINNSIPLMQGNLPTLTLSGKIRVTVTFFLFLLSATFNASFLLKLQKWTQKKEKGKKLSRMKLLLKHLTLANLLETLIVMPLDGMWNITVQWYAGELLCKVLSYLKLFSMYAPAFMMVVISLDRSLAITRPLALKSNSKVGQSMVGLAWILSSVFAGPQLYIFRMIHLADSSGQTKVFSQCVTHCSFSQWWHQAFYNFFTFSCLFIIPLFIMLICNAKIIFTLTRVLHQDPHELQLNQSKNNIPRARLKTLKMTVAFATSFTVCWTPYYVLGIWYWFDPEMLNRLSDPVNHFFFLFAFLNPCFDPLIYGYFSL
Chain of KiSS-1 receptor (Homo sapiens) (Q969F8 whole entry, looked up): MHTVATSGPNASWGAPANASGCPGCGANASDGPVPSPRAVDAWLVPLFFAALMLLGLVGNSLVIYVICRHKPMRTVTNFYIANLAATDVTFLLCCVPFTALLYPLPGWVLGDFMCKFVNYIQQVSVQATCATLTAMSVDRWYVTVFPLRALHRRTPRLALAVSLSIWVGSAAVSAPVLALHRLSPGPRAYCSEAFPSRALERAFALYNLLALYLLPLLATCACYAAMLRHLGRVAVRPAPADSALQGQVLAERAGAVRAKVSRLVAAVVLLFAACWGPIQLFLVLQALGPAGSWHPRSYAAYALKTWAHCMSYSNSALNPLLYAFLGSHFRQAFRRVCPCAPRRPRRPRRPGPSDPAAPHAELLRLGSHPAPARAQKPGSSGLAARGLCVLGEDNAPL
Chain of Muscarinic acetylcholine receptor M1 (Homo sapiens) (P11229 whole entry, looked up): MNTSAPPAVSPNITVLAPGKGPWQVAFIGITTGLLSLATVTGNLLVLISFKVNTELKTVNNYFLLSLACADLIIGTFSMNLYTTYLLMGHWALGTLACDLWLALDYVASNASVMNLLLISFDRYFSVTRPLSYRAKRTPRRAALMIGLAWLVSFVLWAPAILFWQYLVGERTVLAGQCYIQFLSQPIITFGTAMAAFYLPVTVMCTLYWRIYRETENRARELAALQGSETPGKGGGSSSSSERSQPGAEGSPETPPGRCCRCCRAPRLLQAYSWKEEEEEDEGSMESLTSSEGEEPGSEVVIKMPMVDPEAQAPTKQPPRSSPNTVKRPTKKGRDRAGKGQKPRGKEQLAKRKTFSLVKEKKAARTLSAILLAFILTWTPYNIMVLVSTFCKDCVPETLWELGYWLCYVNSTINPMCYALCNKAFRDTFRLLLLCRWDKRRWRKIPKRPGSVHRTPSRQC
Chain of 5-hydroxytryptamine receptor 2A (Homo sapiens) (P28223 whole entry, looked up): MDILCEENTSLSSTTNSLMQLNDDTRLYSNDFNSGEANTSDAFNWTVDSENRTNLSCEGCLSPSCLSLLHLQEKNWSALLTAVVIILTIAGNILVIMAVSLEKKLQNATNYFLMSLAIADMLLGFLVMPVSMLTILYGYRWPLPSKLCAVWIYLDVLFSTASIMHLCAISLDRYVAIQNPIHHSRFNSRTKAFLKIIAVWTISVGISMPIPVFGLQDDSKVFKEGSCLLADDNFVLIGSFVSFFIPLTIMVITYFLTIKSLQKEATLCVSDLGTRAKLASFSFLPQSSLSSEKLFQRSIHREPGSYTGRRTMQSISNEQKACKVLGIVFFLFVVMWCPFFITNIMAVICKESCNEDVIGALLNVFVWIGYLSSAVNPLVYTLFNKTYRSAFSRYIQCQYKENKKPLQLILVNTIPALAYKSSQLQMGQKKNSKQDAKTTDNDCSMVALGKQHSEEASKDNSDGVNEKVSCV

In the case of `CCC(=O)c1ccc(O)cc1`, the Potency entry in test [1], in [2], in [3], in test [4], in test [5] and in test [6] was “inactive” in each case. Further, the Potency result in test [7], in [8], in test [9], in test [10], in [11] and in test [12] was “inactive” throughout. Further, the Potency result in test [13], in test [14], in test [15], in test [16], in test [17] and in [18] was “inactive” in each case.

`O=C(O)c1cccc(C(F)(F)F)c1`: the Potency result in test [1], in test [2], in test [3], in [4], in [5] and in test [6] was “inactive” each time. Besides, the Potency result in test [7], in test [8], in [9], in [10], in test [11] and in test [19] was “inactive” in each case. For the same molecule, the Potency entry in test [16], in [17] and in test [18] was “inactive” each time.

For `Cc1ccc(N=Nc2c(O)ccc3ccccc23)c(C)c1`, the Potency result in test [1], in test [3], in test [4], in [5], in test [6] and in test [7] was “inactive” in each case. The Potency result in test [8], in test [9], in test [10], in test [11], in test [13] and in [19] was “inactive” each time. Moreover, the Potency result in test [15], in [16], in test [17] and in [18] was “inactive” in each case. Besides, in test [2], the Potency was 2.66 µM (active).

Take `CC(=N\O)/C(C)=N/O`: the Potency entry in [1], in [2], in test [3], in [4], in test [5] and in [6] was “inactive” throughout. Moreover, the Potency entry in [7], in [8], in test [9], in [10], in test [20] and in [12] was “inactive” each time. Also, the Potency entry in test [13], in test [14], in test [19], in test [15], in test [16] and in test [17] was “inactive” each time. For the same molecule, the Potency result in test [18] is “inactive”.

Consider `C1CCC2OC2C1` (stereo not drawn), for which the Potency result in test [1], in test [2], in [3], in test [4], in test [5] and in test [6] was “inactive” each time. Moreover, the Potency entry in test [7], in [8], in test [9], in [10], in [20] and in test [12] was “inactive” each time. Besides, the Potency result in test [13], in test [14], in test [19], in test [15], in test [16] and in test [17] was “inactive” throughout. For the same molecule, the Potency result in test [18] was “inactive”.

In the case of `COc1ccc(C(=O)CC(=O)c2ccc(C(C)(C)C)cc2)cc1`, the Potency entry in test [1], in test [2], in [3], in test [4], in [5] and in test [6] was “inactive” each time. The Potency result in [7], in [8], in test [9], in [10], in test [20] and in test [12] was “inactive” in each case. For the same molecule, the Potency entry in test [13], in [14], in test [19], in [15], in [16] and in [17] was “inactive” in each case. For the same molecule, the Potency result in test [18] was “inactive”.

In the case of `CC(C)Oc1ccc2c(=O)c(-c3ccccc3)coc2c1`, the Potency entry in [1], in test [3], in test [4], in test [5], in test [6] and in [7] was “inactive” throughout. Further, the Potency result in test [8], in test [9], in test [10], in test [11], in test [19] and in test [15] was “inactive” each time. Also, the Potency result in test [16], in [17] and in test [18] was “inactive” throughout. For the same molecule, the Potency in [2] is 376 nM (active) and 266 nM (active).
